Pf growth 48h = Primary qHTS for delayed death inhibitors of the malarial parasite plastid, 48 hour incubation; P. falciparum luciferase growth in erythrocytes, 48 h; Potency, µM (top dose mostly 28.7 µM), usual class: inhibitors; hit rate 5.9% among 310,000; AID 504832, 2011
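In quantitative HTS format, infected erythrocytes bearing luciferase-reporter parasites were treated for a single generation at 37 C. Luminescence after adding detection reagent served as the growth measure.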
CHX counter = Cycloheximide Counterscreen for Small Molecule Inhibitors of Shiga Toxin. cell reporter, cycloheximide protein synthesis inhibition counterscreen. max response, %. hit rate 12% among 300,000; in the data active = max response mostly above about 13%, no sharp cut-off; inactive = mostly below about 14%; note: read at 38.3 µM for the half of the compounds with a filed dose
Pf growth 96h = Primary qHTS for delayed death inhibitors of the malarial parasite plastid, 96 hour incubation; P. falciparum luciferase reporter growth, 96 h; Potency, µM (doses to about 28.7 µM), usual class: inhibitors; hit rate 6.9% among 320,000
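Infected RBCs, 2% Hct / 0.05% parasitemia final; luciferase-reporter P. falciparum; cpd 96 h, 37 C, 5% CO2; luciferase detection reagent; luminescence.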
Shiga toxin inh = A qHTS for Small Molecule Inhibitors of Shiga Toxin; Vero cells, Shiga toxin protein synthesis inhibition reporter; inhibition, % at 38.7 µM; hit rate 9.2% among 290,000; in the data active = inhibition mostly above about 28%, no sharp cut-off; inactive = mostly below about 43%
NS1 inh = qHTS Assay for Inhibitors of Influenza NS1 Protein Function. Potency, µM (doses to about 46.1 µM). hit rate 0.4% among 270,000; calls by dose curve; note: actives are rising curves; nearly all actives have a fitted effect of over 50% in size
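In this qHTS, NS1 from influenza A is expressed in budding yeast, where it slows growth. Cells are switched from glucose to 2% galactose medium (pH 6.0, -URA), treated with compound, and growth recovery is read at OD600.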
Sm TGR block = qHTS Assay for the Inhibitors of Schistosoma Mansoni Peroxiredoxins; hit rate 3% among 360,000; purified TGR, DTNB reduction, TNB absorbance 405 nm; Schistosoma mansoni thioredoxin glutathione reductase (TGR), Q962Y6; Potency, µM (titrated, usually from 114 µM), hits mostly inhibitors; note: nearly all actives have a fitted effect of over 60% in size
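TGR 20 nM + NADPH 100 uM (dispensed conc.), cpd preinc 15 min RT; start with NADPH (500 uM addition) then DTNB (15 mM addition). Kinetic TNB absorbance, 405 nm filter. Four-parameter Hill fit across titration.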
Hits are given with their value; 0 = inactive; ? = inconclusive; - = no result shown; + = active, no number; [ ] = remark or other dose. This is a sample that favours compounds with a hit; in the whole collection about 21% have one here. Unless noted, calls come from the whole dose curve; as a rule, active = well fitted curve in the direction sought with a large enough effect; inconclusive = small, poorly fitted or top-dose-only effect, or another doubt; inactive = no such curve, though single readings can be large; an effect the other way counts as inactive or inconclusive.

SMILES	Pf growth 48h	CHX counter	Pf growth 96h	Shiga toxin inh	NS1 inh	Sm TGR block
Nc1cc(S(=O)(=O)c2ccc(O)c(N)c2)ccc1O	0	0	0	0	0	0
O=C(CCc1ccccc1)NC(NC(=S)Nc1cccc(Cl)c1)C(Cl)(Cl)Cl (stereo not drawn)	?	0	9.28µM	0	0	0
COc1ccc(O)c(C(=O)c2cnn(S(=O)(=O)c3ccc(C)cc3)c2)c1	0	-	0	-	-	35µM
NC(=S)N=Nc1c(O)[nH]c2cc(F)c(F)cc12	?	0	9.28µM	0	0	0
CC1CCN(C(=O)CSCC(=O)Nc2nc(-c3cccs3)cs2)CC1	0	10	?	45	0	0
COc1ccccc1C(=O)NC(CCSC)C(=O)NCC(c1ccccc1OC)N1CCCC1 (stereo not drawn)	?	-	0	-	-	0
Oc1ccc(CNCc2ccc3c(c2)OCO3)c2cccnc12	8.3µM	-	?	-	-	5.6µM
CN1CCN(C(=O)c2c(NC(=O)c3ccco3)sc3c2CCC(C(C)(C)C)C3)CC1 (stereo not drawn)	0	0	?	0	?	0
O=C(O)CCCNc1cc(N2CCN(C(=O)c3ccco3)CC2)c2noc3c2c1C(=O)c1ccccc1-3	?	0	?	0	0	6.31µM
Oc1ccc(-c2cc(-c3ccc(O)cc3)nc(-c3ccccc3)n2)cc1	0[0.00184 µM]	0	5.86µM	0	0	0
CC(C)n1cnc2cc(NCc3ccco3)ccc21	0	41.1	0	72.1	0	0
CCOc1ccc(Cc2n[nH]c(=S)n2N)cc1	0	0	0	0	0	0
COc1ccc(NC(=O)N(Cc2cccnc2)Cc2ccccc2Cl)c(OC)c1	-	-	-	-	0	-
O=C(Nc1cc(-c2nc3ccccc3o2)ccc1Cl)c1ccc(N2CCCCC2)c([N+](=O)[O-])c1	-	-	-	-	-	0
Nc1ccc(N=Nc2c(S(=O)(=O)O)cc3ccccc3c2S(=O)(=O)O)cc1	-	-	-	-	0	-
NC1=NC(=Nc2cccc(S(N)(=O)=O)c2)c2ccccc21	0	0	0	0	0	0
CCOc1ccc(S(=O)(=O)N(CC(=O)NCCc2ccc(OC)cc2)c2ccccc2)cc1	-	-	-	-	-	0
CCOC(=O)c1c(C)[nH]c(C(=O)OCC(=O)Nc2cc(C)ccc2OC)c1C	0	0	5.9µM	0	0	0
O=C(/C=C/c1c(F)cccc1Cl)NCc1ccc2c(c1)OCO2	0	0	0	0	0	?
CCOc1ccccc1NC(=O)CN(c1ccc(OC)cc1)S(=O)(=O)c1c(C)noc1C	9.28µM	0	?	0	0	0
COc1ccc(-c2cc3c(=O)n(CC(=O)NCc4ccc(Cl)cc4)ncn3n2)cc1	0	0	0	0	0	0
CCOc1ccc2c(c1)c(=O)c(S(=O)(=O)c1ccccc1)cn2CC(=O)Nc1ccccc1OC	-	-	-	-	-	0
Cc1ccccc1-n1c(O)c(C=Nc2ccc3c(c2)OCO3)c(=O)[nH]c1=O	-	0	0	0	0	0[11.4 µM]
NC(=O)Cc1nc(-c2ccccc2)cs1	0	0	?	0	0	0
Cc1cccc([C@@H]2[C@@H]3C(=O)N(Cc4ccccc4)C(=O)[C@@H]3[C@]3(Cc4ccccc4)C(=O)N(c4cccc(Cl)c4)C(=O)N23)c1	4.65µM	-	11.7µM	-	-	0
SMILES	Pf growth 48h	CHX counter	Pf growth 96h	Shiga toxin inh	NS1 inh	Sm TGR block
CCOc1ccc(OCC)c(S(=O)(=O)NCc2ccccn2)c1	0	0	0	0	0	0
COc1cc(CCC(=O)N2CCN(c3ccc(N4CCOCC4)nn3)CC2)cc(OC)c1OC	-	0	7.4µM	0	0	0
Cc1ccc(N2C(=O)CC3(CCCC3)CC2=O)cc1	0	17	0	0	0	0
O=C(Nc1ccc(Cl)cn1)c1ccc2[nH]c(=O)c(=O)[nH]c2c1	0	12	0	0	0	0
O=C(NCCNC(=O)c1ccccn1)c1ccccc1	0	0	0	0	0	0
CC(=O)c1sc(N/N=C\c2cccc(Br)c2)nc1C	0	67	0	85	0	0
Cc1cc(C)c(S(=O)(=O)NCC(c2ccco2)N2CCN(c3ccccc3)CC2)c(C)c1 (stereo not drawn)	-	-	-	-	-	0
CCCn1nc(C(=O)Nc2ccc3nc(N4CCOCC4)sc3c2)ccc1=O	?	-	?	-	-	0
CC1CCN(c2nc3ccc(C(=O)NCc4ccccc4Cl)cc3s2)CC1	-	-	-	-	-	0
Nc1nonc1C(=O)N/N=C/c1cccc([N+](=O)[O-])c1	0	27	0	+	0	0
O=C1C(=O)N(Cc2cccnc2)C(c2ccccn2)/C1=C(/O)c1ccc(Br)cc1 (stereo not drawn)	0	0	0	0	0	?
CCC(=O)Oc1ccc(/C=C(\C#N)c2nc3ccccc3[nH]2)cc1OC	-	-	-	-	-	0
COc1c(C)cccc1C(=O)Nc1ccc(N2CCOCC2)c(Cl)c1	-	89.1	0	121.3	0	0
COc1ccc(C(=S)N(C)C)cc1OC	0	0	8.3µM	0	0	0
CC(C)=C1SC(N2CCN(c3cccc(Cl)c3)CC2)=NC1=O	0	0	0	0	0	0
CO/C([O-])=N/c1c[n+](-c2ccc(C)cc2)no1	0	22	0	43	0	0
Nc1ccc2oc(-c3ccccc3Cl)cc(=O)c2c1O	0	50	0	43	0	0
Cc1ccccc1CC(=O)OCC(=O)Nc1ccc(C)c(S(=O)(=O)N2CCCCC2)c1	10µM	-	?	-	-	0
CC(=O)c1sc(NC(=O)c2ccccc2F)nc1C	0	28	0	43	0	0
O=C(Nc1ccccc1)c1ccc(Nc2c([N+](=O)[O-])cc([N+](=O)[O-])c3ccccc23)cc1	?	0	0	0	0	0
C/C(=N\NC(=O)c1ccc(Cl)c(S(=O)(=O)Nc2ccccc2Cl)c1)c1ccncc1	0	0	0	0	0	0
Fc1cnc(N2CCOCC2)nc1N1CCc2ccccc21	?	0	-	+	0	0
COc1ccc(Nc2nc(-c3cccs3)cs2)cc1	0	41	0.52µM	42	0	0
COc1ccc(NC(=O)CN2CCC(C(N)=O)(N3CCCCC3)CC2)cc1	-	0	0	0	0	0
Cc1ccc(N2C(=O)CC(SCC(=O)Nc3ccc(S(N)(=O)=O)cc3)C2=O)cc1 (stereo not drawn)	0	63.7	0	154.4	-	0
CCOC(=O)c1c(C)[nH]c(N=Nc2ccc(OC)cc2)c1C	0	35.2	0	85.5	0	0
CCN1C(=O)c2ccc(C(=O)Nc3ccc4c(c3)OCO4)cc2C1=O	0	23	0	62	0	0
